# Results as given in PubChem BioAssay (Tox21).
# Where “and” joins values, the source holds several entries; their conditions need not be identical. Equal entries are not always repeated. Results filed as inconclusive are left out. Some compounds were tested as several samples or in several runs, with calls that do not always agree. Calls of active or inactive are those of the source. Calls come from the whole dose curve; as a rule, active = well fitted activation curve with a large enough effect in the repeat runs; inconclusive = weak or mixed curves; inactive = flat fitted curve, though single readings scatter.
# Assay: A CellTox Green Cytotoxicity Assay to monitor cytotoxicity in HEK293 cells - 40 hour (AID 1224871); note: nearly all actives have a fitted effect of over 45% in size
# Conditions: CellTox Green fluorescence; series mostly up to 76.8 µM; cytotoxicity increase: at the top concentration
# Excerpt: National Center for Advancing Translational Sciences [NCATS]
# NIH Chemical Genomics Center [NCGC]
# U.S. Environmental Protection Agency [EPA]
# National Institutes of Environmental Health Sciences [NIEHS]
# National Toxicology Program [NTP]
# Cell-based models are critical for drug discovery. Determining the natural cytotoxic effects resulting from test compounds is an essential research activity. A CellTox Green Cytotoxicity Assay to monitor cytotoxicity in real time of continues cell culture during 40 hours of the compound treatment was used to screen Tox21 10K library compounds in Hek293 cells. CellTox Green Cytotoxicity Assay is a nonlytic, homogeneous, biofluorescent method to measure cytotoxicity in cell culture after experimental manipulation. The assay system uses a proprietary asymmetric cyanine dye that is excluded from viable cells but preferentially stains the dead cell's DNA. […] Viable cells produce no appreciable increases in fluorescence. Therefore, the fluorescence signal produced by the binding interaction with dead cell DNA is proportional to cytotoxicity.
# The mixture of Hek293 cell suspension and reagents were dispensed at 600cells/6 ul/well in 1536-well tissue culture treated black solid bottom plates using a Multidrop dispenser. After the assay plates were incubated at a 37 C/5% CO2 incubator for 5 hours, 23 nL of compounds dissolved in DMSO, positive and negative controls was transferred to the assay plate by a pintool work station. The plates were incubated at 37 C for 40 hours. The fluorescence intensity were measured at 0h, 8h, 16h, 24h, 32h and 40h time points using ViewLux plate reader during compound treatment.
# % is set by controls: 0 for no effect and ±100 for the full control effect; potency is the fitted concentration of half-maximal effect.
Compound,cytotoxicity increase,Potency
CC(=[OH+])/C=C(/C)[O-].CC(=[OH+])/C=C(\C)[O-].CC(=[OH+])/C=C(\C)[O-].[Al],-8.98% (inactive),–
CC(C)(C)c1ccc(CSc2cnn(C(C)(C)C)c(=O)c2Cl)cc1,33.8% (inactive),–
O=[N+]([O-])c1cc(C(F)(F)F)c(Cl)c([N+](=O)[O-])c1Cl,–,6.16 µM (active)
BrCC(Br)c1ccccc1 (stereo not given),27.6% (inactive),–
O=C1C=CC(=O)c2ccccc21,–,3.89 µM (active)
C=CC(=O)OCCCCOC(=O)C=C,–,43.6 µM (active)
SCc1ccco1,16.1% (inactive),–
Fc1ccc(Oc2ccnc3cc(Cl)cc(Cl)c23)cc1,7.02% (inactive),–
S=C(SSC(=S)N1CCCCC1)N1CCCCC1,–,0.151 µM (active)
CS(=O)(=O)c1ccc(C(=O)C2C(=O)CCCC2=O)c([N+](=O)[O-])c1,–,44.4 µM (active)
CCC[CH2][Sn]([CH2]CCC)([CH2]CCC)[O]C(=O)c1ccccc1,–,0.692 µM (active)
O=C(O)C1C2CCC(O2)C1C(=O)O (stereo not given),–,inactive
O=C(Cl)c1ccc(Cl)cc1,-19.1% (inactive),–
Clc1ccc(C(c2ccc(Cl)cc2)C(Cl)(Cl)Cl)cc1,–,55.3 µM (active) and inactive
CC(=O)c1ccc(-c2ccccc2)cc1,16.4% (inactive),–
CC(=[OH+])/C=C(/C)[O-].CC(=[OH+])/C=C(\C)[O-].CC(=[OH+])/C=C(\C)[O-].[Fe],20.3% (inactive),–
C[C@]12CC[C@@H]3c4ccc(OC(=O)N(CCCl)CCCl)cc4CC[C@H]3[C@@H]1CC[C@@H]2O,-13.2% [at 35.3 µM] (inactive),–
CN(C)CCc1c[nH]c2ccc(O)cc12,5.42% (inactive),–
CCOP(=S)(OCC)SCS(=O)(=O)C(C)(C)C,11.5% (inactive),–
O=[N+]([O-])c1c2ccccc2cc2ccccc12,–,5.43 µM (active)

Compound,cytotoxicity increase,Potency
CCCCCCCCCCCCBr,8.46% (inactive),–
CC(C)CC(C)(c1ccc(O)cc1)c1ccc(O)cc1,–,55.1 µM (active)
COc1ccc([N+](=O)[O-])cc1O,1.07% [at 35.3 µM] (inactive),–
CCOCCOC(C)=O,-15.4% (inactive),–
CC(O)C#N (stereo not given),-0.915% (inactive),–
C[C@H]1CC[C@@H]2[C@@H](C)[C@H]3[C@H](C[C@H]4[C@@H]5CC=C6CC(O[C@@H]7O[C@H](CO)[C@H](O)[C@H](O[C@@H]8O[C@H](CO)[C@@H](O)[C@H](O)[C@H]8O)[C@H]7O[C@H]7O[C@@H](C)[C@H](O)[C@@H](O)[C@H]7O)CC[C@]6(C)[C@H]5CC[C@]34C)N2C1 (stereo not given in full),–,7.14 µM (active)
C[C@@H]1O[C@@H](O[C@H]2C[C@@H](O)[C@]3(CO)[C@H]4[C@H](O)C[C@]5(C)[C@@H](C6=CC(=O)OC6)CC[C@]5(O)[C@@H]4CC[C@]3(O)C2)[C@H](O)[C@H](O)[C@H]1O,–,inactive
CN(C)C(=S)[S-].CN(C)C(=S)[S-].[Cu+2],–,2.38 µM (active)
ClC(Cl)=C(Cl)Cl,1.01% (inactive),–
CC(C)Oc1cccc(NC(=O)c2ccccc2C(F)(F)F)c1,–,61.6 µM (active)
O=C(NC(=O)c1c(F)cccc1F)Nc1cc(Cl)c(OC(F)(F)C(F)F)c(Cl)c1,-6.09% (inactive),–
N#Cc1ccccc1Cl,6.65% (inactive),–
Brc1c(Br)c(Br)c(Oc2c(Br)c(Br)c(Br)c(Br)c2Br)c(Br)c1Br,1.02% [at 15.8 µM] (inactive),–
ClCCN1CCOCC1,-11.5% (inactive),–
Oc1c(Br)c(Br)c(Br)c(Br)c1Br,2.97% (inactive),–
COc1ccc(OC)c(C=O)c1,-32.8% (inactive),–
Cc1ccc(CCl)cc1,5.77% (inactive),–
Cn1cc(C2=C(c3cn(C4CCN(Cc5ccccn5)CC4)c4ccccc34)C(=O)NC2=O)c2ccccc21,1.99% [at 35.3 µM] (inactive),–
Clc1ccc(COC(Cn2ccnc2)c2ccc(Cl)cc2Cl)cc1 (stereo not given),–,45.7 µM (active) and 54.7 µM (active) and inactive
Nc1ccc([N+](=O)[O-])cc1Cl,5.04% (inactive),–
